Assay results: the supplement of paper PMC10849652
The full data set covers some 8,800 targets. This sample favours those with a hit. About 0.5% of all pairs of compound and target were hits. A number with no mark means an inactive call.

Columns and labels:
Assay in all cases: log2 fold change, soluble protein after heating vs DMSO (PISA); higher = thermal stabilisation; K562 lysate, 10 uM; active = over 0.2 and 3.5 SD of the protein, either way, in both replicates (recomputed)
alvocidib = compound: CN1CC[C@H](c2c(O)cc(O)c3c(=O)cc(-c4ccccc4Cl)oc23)[C@H](O)C1 [alvocidib]
Method in brief: (§1)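 A 30 min treatment with 10 μM compound was applied to crude K562 extract at 1 mg/mL protein in PBS pH 7.4 with 1 mM MgCl2. Heating for 3 min spanned 48°C-58°C, after which aliquots were pooled, adjusted to 0.5% NP-40 at 4°C and spun at 21,000xg for 90 min. TMTpro 16plex LC-MS/MS of the supernatant, with channel sums equalised, gave values recorded as log-two fold change in thermal stability against solvent controls, from duplicates.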

Tubastatin A = compound: CN1CCc2c(c3ccccc3n2Cc2ccc(C(=O)NO)cc2)C1 [Tubastatin A]
Method in brief: as §1

[1] = compound: CNC(=O)C1=CC=CC=C1NC2=NC(=NC=C2Cl)NC3=C(C=C(C=C3)N4CCOCC4)OC
Method in brief: as §1

defactinib = compound: CNC(=O)c1ccc(Nc2ncc(C(F)(F)F)c(NCc3nccnc3N(C)S(C)(=O)=O)n2)cc1 [defactinib]
Method in brief: as §1

[2] = compound: CNc1nc(-c2ccc3c(N)n[nH]c3c2)cc(N2C[C@@H](C(=O)NC3CCCCC3)CC[C@H]2C)n1
Method in brief: as §1

encorafenib = compound: COC(=O)N[C@@H](C)CNc1nccc(-c2cn(C(C)C)nc2-c2cc(Cl)cc(NS(C)(=O)=O)c2F)n1 [encorafenib]
Method in brief: as §1

[3] = compound: COC(=O)[C@H](CCSC)NC(=O)C1=C(C=C(C=C1)NC[C@H](CS)N)C2=CC=CC=C2
Method in brief: as §1

alisertib = compound: COc1cc(Nc2ncc3c(n2)-c2ccc(Cl)cc2C(c2c(F)cccc2OC)=NC3)ccc1C(=O)O [alisertib]
Method in brief: as §1

[4] = compound: COc1cc2nc(-c3cc(F)ccc3O)nc(N[C@@H]3CNC[C@H]3C(C)(C)O)c2cc1OC
Method in brief: as §1

gefitinib = compound: COc1cc2ncnc(Nc3ccc(F)c(Cl)c3)c2cc1OCCCN1CCOCC1 [gefitinib]
Method in brief: as §1

Chain of UniProt Q96GS6 (Q96GS6 whole entry, looked up): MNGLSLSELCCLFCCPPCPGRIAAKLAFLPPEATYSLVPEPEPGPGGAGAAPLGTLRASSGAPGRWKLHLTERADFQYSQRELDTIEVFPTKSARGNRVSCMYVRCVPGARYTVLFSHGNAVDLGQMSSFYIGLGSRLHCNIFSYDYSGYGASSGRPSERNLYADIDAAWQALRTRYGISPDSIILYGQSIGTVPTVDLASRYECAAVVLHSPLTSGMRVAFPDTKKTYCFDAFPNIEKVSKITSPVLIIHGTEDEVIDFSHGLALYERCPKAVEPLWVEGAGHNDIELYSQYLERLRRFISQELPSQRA
Chain of UniProt Q9NUQ8 (Q9NUQ8 whole entry, looked up): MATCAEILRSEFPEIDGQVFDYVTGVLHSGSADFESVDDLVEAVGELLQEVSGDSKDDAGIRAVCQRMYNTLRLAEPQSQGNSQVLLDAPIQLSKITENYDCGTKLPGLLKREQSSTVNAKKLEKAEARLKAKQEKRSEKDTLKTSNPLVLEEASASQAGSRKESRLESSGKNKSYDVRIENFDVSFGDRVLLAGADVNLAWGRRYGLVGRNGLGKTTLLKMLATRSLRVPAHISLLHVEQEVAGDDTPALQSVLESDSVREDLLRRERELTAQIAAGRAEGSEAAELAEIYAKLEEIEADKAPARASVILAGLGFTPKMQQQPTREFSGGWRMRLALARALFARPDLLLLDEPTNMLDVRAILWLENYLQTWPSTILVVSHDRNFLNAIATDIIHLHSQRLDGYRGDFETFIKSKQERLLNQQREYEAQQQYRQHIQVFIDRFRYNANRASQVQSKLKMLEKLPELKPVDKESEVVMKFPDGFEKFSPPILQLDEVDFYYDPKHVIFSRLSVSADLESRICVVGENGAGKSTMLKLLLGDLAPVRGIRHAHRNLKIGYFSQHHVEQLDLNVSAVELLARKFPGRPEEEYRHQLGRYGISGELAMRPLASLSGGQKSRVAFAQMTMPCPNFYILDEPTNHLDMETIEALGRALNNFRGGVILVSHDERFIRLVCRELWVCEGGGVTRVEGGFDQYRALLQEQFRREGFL
Chain of UniProt P33121 (P33121 whole entry, looked up): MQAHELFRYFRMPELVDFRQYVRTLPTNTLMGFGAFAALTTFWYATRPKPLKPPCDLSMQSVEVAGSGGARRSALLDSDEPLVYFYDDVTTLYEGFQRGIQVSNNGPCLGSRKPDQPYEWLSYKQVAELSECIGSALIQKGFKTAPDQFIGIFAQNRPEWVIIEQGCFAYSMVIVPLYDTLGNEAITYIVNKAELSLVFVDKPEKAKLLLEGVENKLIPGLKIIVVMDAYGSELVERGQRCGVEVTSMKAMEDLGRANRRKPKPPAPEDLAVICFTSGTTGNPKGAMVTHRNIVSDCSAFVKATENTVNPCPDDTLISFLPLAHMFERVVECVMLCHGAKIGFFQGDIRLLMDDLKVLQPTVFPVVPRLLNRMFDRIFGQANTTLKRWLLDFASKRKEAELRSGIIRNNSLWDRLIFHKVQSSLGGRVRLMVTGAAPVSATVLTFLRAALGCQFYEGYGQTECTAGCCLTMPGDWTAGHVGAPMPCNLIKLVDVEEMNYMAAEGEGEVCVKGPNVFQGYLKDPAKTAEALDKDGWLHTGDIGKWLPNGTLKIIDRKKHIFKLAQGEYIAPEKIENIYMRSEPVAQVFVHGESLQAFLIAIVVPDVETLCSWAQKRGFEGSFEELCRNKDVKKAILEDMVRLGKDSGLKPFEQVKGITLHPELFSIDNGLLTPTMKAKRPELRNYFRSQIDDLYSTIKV
Chain of UniProt Q01432 (Q01432 whole entry, looked up): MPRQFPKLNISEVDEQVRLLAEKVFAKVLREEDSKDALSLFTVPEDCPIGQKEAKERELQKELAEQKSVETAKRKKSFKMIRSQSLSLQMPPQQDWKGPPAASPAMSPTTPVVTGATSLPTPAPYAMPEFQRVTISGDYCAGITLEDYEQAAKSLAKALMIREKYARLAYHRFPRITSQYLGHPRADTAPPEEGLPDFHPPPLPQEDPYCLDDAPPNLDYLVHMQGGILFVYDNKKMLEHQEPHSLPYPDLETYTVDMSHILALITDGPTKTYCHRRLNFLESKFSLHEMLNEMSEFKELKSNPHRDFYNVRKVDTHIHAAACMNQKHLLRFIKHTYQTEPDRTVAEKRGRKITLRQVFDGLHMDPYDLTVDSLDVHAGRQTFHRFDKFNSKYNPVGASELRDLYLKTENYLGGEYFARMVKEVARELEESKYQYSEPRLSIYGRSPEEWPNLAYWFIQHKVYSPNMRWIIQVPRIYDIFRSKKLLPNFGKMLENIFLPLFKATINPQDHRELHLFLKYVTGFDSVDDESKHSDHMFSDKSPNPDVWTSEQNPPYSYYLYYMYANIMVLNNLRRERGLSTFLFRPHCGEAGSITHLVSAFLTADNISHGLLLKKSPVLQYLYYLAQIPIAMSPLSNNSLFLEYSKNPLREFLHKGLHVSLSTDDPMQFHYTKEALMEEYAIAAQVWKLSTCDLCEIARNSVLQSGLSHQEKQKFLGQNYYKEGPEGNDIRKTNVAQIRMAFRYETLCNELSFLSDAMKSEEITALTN
Chain of UniProt Q96NW4 (Q96NW4 whole entry, looked up): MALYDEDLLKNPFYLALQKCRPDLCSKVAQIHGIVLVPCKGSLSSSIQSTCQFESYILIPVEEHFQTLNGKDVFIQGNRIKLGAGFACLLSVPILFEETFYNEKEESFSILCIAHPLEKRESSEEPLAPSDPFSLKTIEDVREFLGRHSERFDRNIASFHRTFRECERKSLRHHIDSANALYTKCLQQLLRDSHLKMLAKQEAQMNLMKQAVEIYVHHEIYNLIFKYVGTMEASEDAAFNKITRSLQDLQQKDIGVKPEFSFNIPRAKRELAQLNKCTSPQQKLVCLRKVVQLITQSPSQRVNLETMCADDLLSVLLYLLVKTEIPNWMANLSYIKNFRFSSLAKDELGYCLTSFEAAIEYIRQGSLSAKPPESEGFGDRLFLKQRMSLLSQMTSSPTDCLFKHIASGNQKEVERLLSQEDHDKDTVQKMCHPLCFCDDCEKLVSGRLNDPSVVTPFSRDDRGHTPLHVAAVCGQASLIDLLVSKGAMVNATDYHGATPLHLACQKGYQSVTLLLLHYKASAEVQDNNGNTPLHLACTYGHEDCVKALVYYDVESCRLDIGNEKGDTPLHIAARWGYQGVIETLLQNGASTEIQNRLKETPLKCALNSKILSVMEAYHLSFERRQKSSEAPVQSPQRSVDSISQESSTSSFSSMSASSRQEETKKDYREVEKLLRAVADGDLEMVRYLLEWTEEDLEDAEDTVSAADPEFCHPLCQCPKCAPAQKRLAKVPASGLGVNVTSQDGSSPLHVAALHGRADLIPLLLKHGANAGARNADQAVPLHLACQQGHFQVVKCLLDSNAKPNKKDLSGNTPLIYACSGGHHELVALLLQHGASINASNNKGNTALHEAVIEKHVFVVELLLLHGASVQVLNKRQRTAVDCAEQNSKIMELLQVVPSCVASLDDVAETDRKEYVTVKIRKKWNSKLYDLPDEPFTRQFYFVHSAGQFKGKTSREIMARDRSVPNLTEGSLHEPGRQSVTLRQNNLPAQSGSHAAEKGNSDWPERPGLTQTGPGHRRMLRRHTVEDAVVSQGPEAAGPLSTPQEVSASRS
Chain of UniProt Q8NFV4 (Q8NFV4 whole entry, looked up): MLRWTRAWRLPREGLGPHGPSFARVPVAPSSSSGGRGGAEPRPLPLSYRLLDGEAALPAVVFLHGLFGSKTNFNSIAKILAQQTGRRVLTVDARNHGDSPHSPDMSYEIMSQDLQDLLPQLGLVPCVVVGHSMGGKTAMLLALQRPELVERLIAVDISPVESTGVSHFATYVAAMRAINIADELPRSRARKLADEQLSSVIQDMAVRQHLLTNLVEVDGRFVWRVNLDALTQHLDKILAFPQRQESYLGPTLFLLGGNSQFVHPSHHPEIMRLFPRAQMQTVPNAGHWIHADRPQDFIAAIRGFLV
Chain of UniProt Q9UJX3 (Q9UJX3 whole entry, looked up): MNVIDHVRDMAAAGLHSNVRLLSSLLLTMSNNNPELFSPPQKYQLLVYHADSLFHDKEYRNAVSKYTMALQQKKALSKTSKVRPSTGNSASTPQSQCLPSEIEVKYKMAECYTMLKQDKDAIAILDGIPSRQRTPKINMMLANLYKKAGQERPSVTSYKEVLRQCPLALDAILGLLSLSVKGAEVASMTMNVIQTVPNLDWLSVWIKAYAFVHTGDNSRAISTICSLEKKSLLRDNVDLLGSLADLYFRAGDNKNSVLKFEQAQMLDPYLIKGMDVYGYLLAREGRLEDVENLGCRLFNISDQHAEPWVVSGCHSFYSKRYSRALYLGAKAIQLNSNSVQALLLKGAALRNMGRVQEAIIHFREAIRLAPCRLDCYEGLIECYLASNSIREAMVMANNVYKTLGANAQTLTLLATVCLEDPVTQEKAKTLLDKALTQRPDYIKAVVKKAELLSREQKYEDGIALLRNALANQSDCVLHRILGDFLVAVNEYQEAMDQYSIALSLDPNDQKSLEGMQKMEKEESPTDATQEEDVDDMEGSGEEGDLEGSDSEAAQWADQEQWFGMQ
Chain of UniProt Q6P1M9 (Q6P1M9 whole entry, looked up): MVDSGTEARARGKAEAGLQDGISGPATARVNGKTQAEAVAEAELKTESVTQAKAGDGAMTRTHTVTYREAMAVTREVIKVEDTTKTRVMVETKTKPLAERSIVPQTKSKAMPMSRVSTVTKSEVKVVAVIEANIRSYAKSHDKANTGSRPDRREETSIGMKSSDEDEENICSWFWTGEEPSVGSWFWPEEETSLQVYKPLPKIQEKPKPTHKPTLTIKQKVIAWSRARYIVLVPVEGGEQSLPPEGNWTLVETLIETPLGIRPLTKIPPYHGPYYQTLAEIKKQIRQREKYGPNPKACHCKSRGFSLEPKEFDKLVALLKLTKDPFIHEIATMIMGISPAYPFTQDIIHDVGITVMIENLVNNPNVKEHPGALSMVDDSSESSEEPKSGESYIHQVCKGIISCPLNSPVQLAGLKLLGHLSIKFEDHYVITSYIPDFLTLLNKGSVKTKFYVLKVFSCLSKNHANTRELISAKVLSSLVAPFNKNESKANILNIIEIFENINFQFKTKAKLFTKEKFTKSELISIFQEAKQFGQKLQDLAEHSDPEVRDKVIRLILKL

Target	log2 fold change (alvocidib)	log2 fold change (Tubastatin A)	log2 fold change [1]	log2 fold change (defactinib)	log2 fold change [2]	log2 fold change (encorafenib)	log2 fold change [3]	log2 fold change (alisertib)	log2 fold change [4]	log2 fold change (gefitinib)
ACIN1 (UniProt E7EQT4)	-0.093	0.095	0.003	-0.038	0.06	0.022	-0.033	-0.039	-0.011	0.051
AGO4 (UniProt Q9HCK5)	-0.013	-0.003	0.003	-0.027	-0.214 (active)	0.025	-0.092	-0.008	0.037	-0.015
ALDH1L2 (UniProt Q3SY69)	-0.04	-0.03	-0.028	-0.04	-0.021	-0.002	0.288 (active)	-0.039	0.039	0.017
ABHD17B (UniProt Q5VST6)	0	-0.016	-0.003	0.064	-0.099	0.059	-0.642 (active)	0.06	-0.011	0.043
AKAP11 (UniProt Q9UKA4)	0.032	0.026	0.001	0.093	-0.01	-0.03	0.144	-0.022	-0.119	-0.114
AARS2 (UniProt Q5JTZ9)	0.064	-0.093	-0.011	-0.05	-0.017	0.006	0.106	0.02	-0.119	-0.02
ACACB (UniProt O00763)	-0.04	-0.153	0.007	0.019	-0.043	0.127	-0.156	0.016	0.006	0.006
ANKRD52 (UniProt Q8NB46)	-0.002	-0.132	-0.003	0.076	0.014	0.047	0.11	0.005	0	0.039
AKT1 (UniProt P31749)	-0.002	-0.018	0.036	0.038	-0.05	0.084	0.093	0.019	0.003	-0.05
ARAP1 (UniProt Q96P48)	-0.027	-0.135	0.033	0.075	0.017	0.06	0.078	0.015	0.003	0.041
ARHGEF1 (UniProt M0QZR4)	0.011	-0.085	0.016	-0.005	-0.016	0.022	0.063	0.001	-0.01	-0.014
ANKRD30B (UniProt Q9BXX2)	-0.307	0.007	-0.01	-0.155	0.284	-0.113	0.164	-0.002	-0.067	-0.036
ALG13 (UniProt Q9NP73)	-0.039	-0.065	0.122	0.028	0.053	0.059	-0.082	-0.059	0	-0.224
APOBEC3C (UniProt Q9NRW3)	-0.019	-0.121	0.018	0.013	-0.007	0.047	-0.067	0.009	0.003	-0.005
ARHGAP6 (UniProt O43182)	0.003	-0.201	0.129	0.012	-0.017	0.06	0.063	0.017	-0.012	-0.069
AKAP8 (UniProt O43823)	-0.031	-0.038	-0.059	-0.001	-0.073	0.072	-0.098	0.02	0.058	-0.042
ACTG1 (UniProt I3L4N8)	0.089	0.119	0.046	-0.142	-0.005	0.209	0	-0.198	-0.003	-0.115
ANAPC7 (UniProt Q9UJX3)	0.011	-0.1	0.036	0.014	-0.03	0.026	0.002	-0.001	0.005	0.017
AK2 (UniProt P54819)	-0.003	0.05	-0.019	0.016	0.033	-0.025	-0.018	0.008	-0.025	0.019
ARMCX5 (UniProt Q6P1M9)	0.029	-0.105	0.067	0.014	-0.012	0.045	0.023	-0.003	0.035	0.035
AFF1 isoform 2 (UniProt P51825)	-0.157	0.052	0.076	0.083	0.004	-0.001	-0.033	-0.043	0.157	-0.323
AMPD3 isoform 4 (UniProt Q01432)	0.012	0.027	0.015	0.011	-0.034	-0.013	0.103	0.008	-0.068	0.012
ABHD11 (UniProt Q8NFV4)	0	0.032	-0.066	0.034	0.087	-0.028	0.173	-0.027	0.022	0.004
ANKRD27 (UniProt Q96NW4)	-0.056	-0.118	0.046	0.035	0.003	-0.007	0.103	-0.053	-0.087	0.03
ADAMTS5 (UniProt Q9UNA0)	-0.33	0.149	0.105	-0.052	0.278	-0.134	-0.012	0.073	0.109	-0.093
ARAF (UniProt P10398)	0.036	-0.08	0.019	-0.039	-0.105	0.307 (active)	0.093	-0.048	0.007	0.019
ACSL1 (UniProt P33121)	0.02	-0.169	0.001	0.096	-0.062	0.007	-0.052	0.057	-0.08	-0.036
ABCF3 (UniProt Q9NUQ8)	0.013	-0.172	0.029	-0.01	-0.01	-0.031	0.11	0.004	-0.003	-0.006
ABHD17A isoform 2 (UniProt Q96GS6)	-0.025	0.023	-0.025	-0.009	0.01	-0.009	-0.222	-0.12	0.04	0.044
ABHD16A (UniProt O95870)	0.036	0.066	-0.077	0.009	0.054	-0.074	0.245 (active)	-0.029	-0.004	-0.021
